Inconclusive results are not listed. The source made the active and inactive calls. Unless noted, calls come from the whole dose curve; as a rule, active = well fitted curve in the direction sought with a large enough effect; inconclusive = small, poorly fitted or top-dose-only effect, or another doubt; inactive = no such curve, though single readings can be large; an effect the other way counts as inactive or inconclusive.

Experiment [1] addresses Cytochrome P450 3A4 (Homo sapiens) (UniProt P08684). Put plainly: Cytochrome P450 family 3 subfamily A member 4 (CYP3A4) small molecule antagonists: luciferase qHTS assay (AID 1645841; active = well fitted curve in the direction sought with a large enough effect in the repeat runs; an effect the other way counts as inactive or inconclusive; note: nearly all actives have a fitted effect of over 45% in size). In short, it runs like this:
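Luminescent CYP3A4 activity readout: compounds plus enzyme-substrate mix 10 min at room temperature, reaction started with NADPH regenerating system for 1 h, stopped with detection reagent, read after 20 min. Ketoconazole served as control.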
(In qHTS, concentration-response curves come from the screen itself.)

Experiment [2] is described as follows: ZIKV-mCherry secondary qHTS for Zika virus inhibitors (AID 1347158). Note: potency is the fitted concentration of half-maximal effect. The gist of the method: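 Vero, 5,000 cells/well, o/n 37 °C; cpd pin-transferred in DMSO; ZIKV-mCherry MOI 1, 48-72 h 37 °C; 32% PFA stock fix, Hoechst; imaged 10x DAPI/mCherry; mCherry+ threshold 450 RFU; % infection.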
For experiment [3], the target named is Cytochrome P450 3A4 (Homo sapiens) (UniProt P08684). Briefly: qHTS Assay for Activators of Cytochrome P450 3A4 (AID 885). Note: nearly all actives have a fitted effect of over 65% in size. In short, it runs like this:
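Signal was normalized against complete inhibition by 57 uM ketoconazole. The reaction used 20nM CYP3A4 with 25uM Luciferin-PPXE, 10-min compound preincubation and a 60-min NADPH-supported step at RT.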

Experiment [4] can be described thus: Counterscreen qHTS for small molecule stabilizers of the endoplasmic reticulum resident proteome: GLuc-NoTag assay (AID 1508627).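 Note: SH-SY5Y cells given compound then 100 nM thapsigargin to empty ER calcium.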 The gist of the method:
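Luminescence of Gaussia luciferase secreted into the medium (coelenterazine, 0.07x final, unlysed cells) was the read-out. Human SH-SY5Y neuroblastoma cells constitutively secreting untagged GLuc received compound for 19 h, then 100 nM thapsigargin for 4 h.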
A general note: Counterscreens check selectivity or assay interference.

Experiment [5] is described as follows: Confirmatory qHTS for small molecule stabilizers of the endoplasmic reticulum resident proteome: Secreted ER Calcium Modulated Protein (SERCaMP) assay (AID 1508628). Note: potency is the fitted concentration of half-maximal effect; nearly all actives have a fitted effect of over 40% in size. The gist of the method:
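SH-SY5Y cells stably expressing GLuc-SERCaMP, treated 16 h with compound (primary 1.53, 7.67, 38.3 uM; confirmation 11 concentrations, up to 76.6 uM), then 100 nM thapsigargin for 4 h. Secreted Gaussia luciferase in medium read by coelenterazine luminescence.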

Experiment [6] deals with Cytochrome P450 3A4 (Homo sapiens) (UniProt P08684). Briefly: qHTS Assay for Inhibitors and Substrates of Cytochrome P450 3A4 (AID 884). Note: nearly all actives have a fitted effect of over 50% in size. The gist of the method: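 20 nM human CYP3A4 with 25 uM Luciferin-PPXE (at KM) in 200 mM KPO4, preincubated 10 min with compound; NADPH regeneration started a 60 min RT reaction. Luciferin detected by luminescence, normalized to 57 uM ketoconazole as full inhibition.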
Sequence of Cytochrome P450 3A4 (Homo sapiens) (P08684 whole entry, looked up): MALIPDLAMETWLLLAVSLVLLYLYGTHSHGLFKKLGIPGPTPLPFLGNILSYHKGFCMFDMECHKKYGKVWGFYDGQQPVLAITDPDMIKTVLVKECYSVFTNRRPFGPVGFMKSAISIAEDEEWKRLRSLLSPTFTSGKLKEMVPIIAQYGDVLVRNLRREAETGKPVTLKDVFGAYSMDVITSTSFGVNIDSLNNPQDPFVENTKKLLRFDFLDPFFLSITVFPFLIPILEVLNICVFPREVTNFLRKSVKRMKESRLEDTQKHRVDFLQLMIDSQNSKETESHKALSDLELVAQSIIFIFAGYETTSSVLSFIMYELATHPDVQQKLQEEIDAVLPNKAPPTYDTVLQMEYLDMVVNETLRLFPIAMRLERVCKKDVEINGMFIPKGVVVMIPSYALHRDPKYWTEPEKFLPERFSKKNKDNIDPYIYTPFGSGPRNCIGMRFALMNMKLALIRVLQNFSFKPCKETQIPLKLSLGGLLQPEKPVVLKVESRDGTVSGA

For experiment [7], the system named is DFO2036. Briefly: qHTS profiling for inhibitors of Plasmodium falciparum proliferation (AID 504749). Note: nearly all actives have a fitted effect of over 60% in size. Note: potency is the fitted concentration of half-maximal effect. The note with it: P. falciparum in erythrocytes, SYBR Green DNA, 72 h; series mostly up to 28.7 µM. The gist of the method: (§1)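 Infected RBCs, 0.3% parasitemia/2.5% Hct final; cpd 72 h, 37 C, 5% CO2; lysis buffer with saponin/triton/SYBR Green I, o/n RT dark; FI 485/535; norm. to artemisinin (0.29 uM) and DMSO.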

Experiment [8] has as its system DIV30. The description is as above. The following applies: P. falciparum in erythrocytes, SYBR Green DNA, 72 h; series mostly up to 28.7 µM. In short, it runs like this: as §1
Experiment [9] relates to Dd2. The description is as above. The following applies: P. falciparum in erythrocytes, SYBR Green DNA, 72 h; series mostly up to 28.7 µM. In short, it runs like this:
as §1

Experiment [10] deals with FAB9. The description is as above. The note with it: P. falciparum in erythrocytes, SYBR Green DNA, 72 h; series mostly up to 28.7 µM. The gist of the method: as §1
The subject of experiment [11] is GB4. Described as above. The following applies: P. falciparum in erythrocytes, SYBR Green DNA, 72 h; series mostly up to 28.7 µM. In short, it runs like this:
as §1

Experiment [12] concerns ICS. The experiment is described as above. The following applies: P. falciparum in erythrocytes, SYBR Green DNA, 72 h; series mostly up to 28.7 µM. In short, it runs like this: as §1
The subject of experiment [13] is JCK. Described as above. The following applies: P. falciparum in erythrocytes, SYBR Green DNA, 72 h; series mostly up to 28.7 µM. The gist of the method: as §1
In experiment [14] the test system is PAD. The experiment is described as above. The note with it: P. falciparum in erythrocytes, SYBR Green DNA, 72 h; series mostly up to 28.7 µM. The gist of the method: as §1
Experiment [15] deals with PC15. Described as above. The note with it: P. falciparum in erythrocytes, SYBR Green DNA, 72 h; series mostly up to 28.7 µM. In short, it runs like this:
as §1

Experiment [16] deals with PC49. The description is as above. The note with it: P. falciparum in erythrocytes, SYBR Green DNA, 72 h; series mostly up to 28.7 µM. In short, it runs like this: as §1
For experiment [17], the system named is SC27B. The description is as above. The following applies: P. falciparum in erythrocytes, SYBR Green DNA, 72 h; series mostly up to 28.7 µM. In short, it runs like this: as §1
Experiment [18] concerns W2. The description is as above. The note with it: P. falciparum in erythrocytes, SYBR Green DNA, 72 h; series mostly up to 28.7 µM. In short, it runs like this:
as §1

Experiment [19] relates to astro. Put plainly: Drug repurposing screens with cells derived from glioblastoma tumor samples (AID 1345199). Note: nearly all actives have a fitted effect of over 40% in size. The note with it: viability, ATP luminescence, 48 h; series mostly up to 45.9 µM. The gist of the method:
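Four patient lines of CD133+ GBM neurospheres were screened at several concentrations; hits were retested in those lines plus three slower-growing GBM lines, using 48-hour treatment and ATP-based viability.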

The target of experiment [20] is Calcium and integrin-binding protein 1 (Homo sapiens) (UniProt Q99828). Briefly: Confirmatory qHTS for Identification of Calcium Integrin Binding Protein 1 (CIB1) Competitor (AID 1508617). Note: nearly all actives have a fitted effect of over 65% in size. The gist of the method: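 Compounds at up to 114 uM final met 1 uM GST-tagged CIB1 for 15 min at room temperature (HEPES pH 7.4, 5 mM CaCl2). FITC-labelled alphaIIb peptide, 100 nM, added; polarization read after 15 min more.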
Sequence of Calcium and integrin-binding protein 1 (Homo sapiens) (Q99828 whole entry, looked up): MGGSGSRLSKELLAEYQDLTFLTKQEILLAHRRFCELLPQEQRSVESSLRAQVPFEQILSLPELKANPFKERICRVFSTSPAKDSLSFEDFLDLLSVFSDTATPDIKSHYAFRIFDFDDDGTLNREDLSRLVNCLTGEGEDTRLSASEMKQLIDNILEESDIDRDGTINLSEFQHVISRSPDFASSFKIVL

Regarding `Cc1ccc(C(=O)N2CCN(c3ccc([N+](=O)[O-])cc3)CC2)cc1Cl`, in [1], the call was inactive.
As to `O=C(NCc1ccc(Oc2ccccc2)cc1)c1nc(-c2cc(Br)c(O)c(Br)c2)no1`, the Potency in experiment [2] was 7080 nM (active).
Take `Oc1ccc(Nc2nc(-c3ccc(Cl)cc3)cs2)cc1`: the Potency result in [3] and in experiment [4] was “inactive” in each case. In addition, the Potency in experiment [5] was 2000 nM (active).
With `CCCCC(=O)N(Cc1ccc(-c2ccccc2-c2nn[nH]n2)cc1)C(C(=O)O)C(C)C` (centres undefined), the Potency entry in experiment [6], in [7], in experiment [8], in experiment [9], in [10] and in experiment [13] was “inactive” throughout. Also, the Potency result in [14], in experiment [15], in [16] and in experiment [17] was “inactive” in each case. Also, the Potency in [11] is 13500 nM (active); in experiment [12] it was 7940 nM (active); in experiment [18], 15100 nM (active).
Regarding `CCNC(=O)[C@@H]1CCCN1C(=O)[C@H](CCCN=C(N)N)NC(=O)[C@H](CC(C)C)NC(=O)[C@@H](CC(C)C)NC(=O)[C@H](Cc1ccc(O)cc1)NC(=O)[C@H](CO)NC(=O)[C@H](Cc1c[nH]c2ccccc12)NC(=O)[C@H](Cc1cnc[nH]1)NC(=O)[C@@H]1CCC(=O)N1`, in [19], the Potency result is “inactive”.
On the same count and under the same terms, under `Nc1ccc(N)c([N+](=O)[O-])c1` stands “inactive”.
In the case of `Cn1cnc(-c2nccc3c(=O)[nH]c(OCCCC(F)(F)F)nc23)c1`, the result in experiment [20] was inactive.
Consider `O=C(CC1NCCC[C@H]1O)Cn1cnc2cc(Br)c(Cl)cc2c1=O` (some centres undefined), for which the Potency is 2820 nM (active) in [7]; 3380 nM (active) in experiment [8]; 708 nM (active) in experiment [9]; 1000 nM (active) in [10]; 1900 nM (active) in experiment [11]; 1120 nM (active) in experiment [12]. Moreover, the Potency in [13] was 2820 nM (active); in [14] it was 2240 nM (active); in experiment [15], 891 nM (active); in [16], 1780 nM (active); in experiment [17] it was 11200 nM (active); in [18], 675 nM (active).
For `CN(C)CCCCCCNC(=O)c1cccc(-c2cc(O)c3ncccc3c2)c1`, the result in experiment [20] was inactive.

Values taken from PubChem BioAssay (NCATS).
